Screening data deposited in PubChem by National Center for Advancing Translational Sciences (NCATS).
Giardia killer = Small Molecules that selectively kill Giardia lamblia: qHTS; AID 540267, 2011; 340,000 tested, 0.15% active; Giardia lamblia trophozoite viability; activity change, % at 7.66 µM, hits read low; in the data active = activity change below about -80%; inconclusive = between about -30% and that limit;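 also: parasites exposed to compound for two days anaerobically before the ATP read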
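Luminescent ATP signal served as the viability read-out, measured 15-30 min after adding ATP detection reagent to trophozoites that had been incubated with compounds for 48 hrs at 37 deg C anaerobically at 100 cells/well.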
GALK inh = qHTS Assay for Inhibitors of Human Galactokinase (GALK) | Potency, µM (doses to about 57.5 µM), without a hit: top-dose activity change, negative = inhibition, most hits filed as inhibitors | Purified GALK, Kinase-Glo residual ATP luminescence | AID 1868, 2009 | 270,000 tested, 0.007% active | P51570; also: potency is read from the fitted curve at half-maximal effect
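The enzyme phosphorylates galactose (100 uM) using ATP (35 uM); inhibition is detected as higher residual ATP, quantified by bioluminescence after 1 h reaction at room temperature, pH 8.0.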
PI4K2A block = qHTS for small molecular inhibitors of PI4K2A | purified PI4K2A, ADP-Glo luminescence, 1 h; active compounds read low | Phosphatidylinositol 4-kinase type 2-alpha (Homo sapiens), Q9BTU6 | AID 1346378, 2018 | 420,000 tested, 0.13% active | activity change, negative = inhibition, % at 76.9 µM; in the data active = activity change below about -50%; inconclusive = mostly about -30% to -49%;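 also: -100% = wells without enzyme as full effect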
Target sequence (Q9BTU6 whole entry, looked up): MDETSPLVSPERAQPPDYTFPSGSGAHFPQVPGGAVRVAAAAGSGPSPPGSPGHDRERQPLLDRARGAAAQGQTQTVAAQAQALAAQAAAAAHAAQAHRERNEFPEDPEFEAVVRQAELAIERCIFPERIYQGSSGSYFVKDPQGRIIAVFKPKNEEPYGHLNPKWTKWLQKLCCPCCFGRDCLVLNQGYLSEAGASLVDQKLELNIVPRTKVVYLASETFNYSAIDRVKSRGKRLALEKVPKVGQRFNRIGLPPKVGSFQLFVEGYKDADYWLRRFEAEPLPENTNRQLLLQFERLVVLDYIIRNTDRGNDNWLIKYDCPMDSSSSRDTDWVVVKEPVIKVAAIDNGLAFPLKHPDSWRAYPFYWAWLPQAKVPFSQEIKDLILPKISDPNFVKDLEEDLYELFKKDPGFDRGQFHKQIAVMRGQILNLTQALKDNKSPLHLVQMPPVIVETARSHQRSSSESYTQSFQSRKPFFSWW
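ADP-Glo luminescence measured ADP generated by PI4K2A enzyme (4 ug/mL before mixing) with 1.2 mM PI substrate (pre-mix) and 300 microM ATP (pre-mix). Tris pH7.5 buffer with MgCl2, Triton X-100; 1 h reaction at ambient temperature.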
TrxR1 inh = qHTS Assay for Inhibitors of Mammalian Selenoprotein Thioredoxin Reductase 1 (TrxR1): qHTS; Thioredoxin reductase 1, cytoplasmic (Rattus norvegicus), O89049; recombinant rTrxR1, NADPH fluorescence consumption, selenite substrate; Potency, µM (series often up to 114 µM), without a hit: top-dose activity change, negative = inhibition, most hits filed as inhibitors; 390,000 tested, 1% active; also: potency is read from the fitted curve at half-maximal effect; nearly all actives have a fitted effect of over 65% in size
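Rat TrxR1 (90 nM in the dispensed reagent) was pre-reduced with 400 uM NADPH for 5 min at room temperature, then incubated with compound for 15 min. After 400 uM selenite was added, NADPH fluorescence (Ex 340/Em 450 nm) was followed for 8 min.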
FBPA coupling cs = qHTS Assay for Inhibitors of Fructose-1,6-bisphosphate Aldolase from Giardia Lamblia: Coupling assay counterscreen | coupling enzyme system counterscreen, AmpLite Red fluorescence | activity change, negative = inhibition, % at 58.2 µM, hits read low | 290,000 tested, 0.67% active; in the data active = activity change below about -30%
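Coupling enzymes only (glyceraldehyde-3-phosphate) + compound, at 57.5 uM final, 10 min RT; add substrate/coupling/AmpLite Red mix, 20 min RT; fluorescence ex 525/em 598 nm. Actives flag coupling-system interference.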
TrxR1 substrate = qHTS Assay for Substrates of Mammalian Selenoprotein Thioredoxin Reductase 1 (TrxR1): qHTS; Thioredoxin reductase 1, cytoplasmic (Rattus norvegicus), O89049; purified TrxR1 substrate turnover, NADPH consumption readout; Potency, µM (doses to about 114 µM), for inactives: at the highest dose activity change, negative = substrate turnover; 390,000 tested, 0.01% active; also: potency is read from the fitted curve at half-maximal effect; nearly all actives have a fitted effect of over 50% in size
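Rat TrxR1, dispensed at 90 nM, was prereduced with 400 uM NADPH (final) for 5 min at ~22 deg C, then incubated with compound 15 min before 400 uM selenite. A first-read NADPH fluorescence drop versus no-compound background flagged substrates.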
Numbers without * were called inactive; ? = inconclusive; · = no result given; ! = not active in a repeat; [ ] = remark or other dose. This is a sample that favours compounds with a hit; in the whole collection about 1.5% have one here. Unless noted, calls follow the shape of the dose curve; as a rule, active = well fitted curve in the direction sought with a large enough effect; inconclusive = small, poorly fitted or top-dose-only effect, or another doubt; inactive = no such curve, though single readings can be large; an effect the other way counts as inactive or inconclusive. Unless noted, % is scaled to controls: 0 for no effect and ±100 for the full control effect.

SMILES | Giardia killer | GALK inh | PI4K2A block | TrxR1 inh | FBPA coupling cs | TrxR1 substrate
O=C(O)c1cc(-c2ccco2)nc2ccc(Br)cc12 | -25 | -8% | -15 | 1.3µM*! | 3 | 0%
CCOC(=O)C1=C(C)NC(=S)NC1c1ccc(-c2ccc(Cl)cc2)o1 (centres undefined) | 2 | 2% | 0 | ? | 3 | -3%
COc1ccc(NC(=O)CSc2nnc(-c3ccco3)c(-c3ccco3)n2)cc1OC | 20 | 0% | ? | ? | -12 | 14%[0.457 µM]
O=[N+]([O-])c1cccc(/C([O-])=C(/C(=S)Nc2cccc3ccccc23)[n+]2ccccc2)c1 | -26 | 0% | -7 | -2% | -42* | 4%
CCCCn1c(NC(=O)c2ccco2)c(S(=O)(=O)c2ccc(C)cc2)c2nc3ccccc3nc21 | 0 | · | -4 | -8%[57.1 µM] | -25 | 16%[57.1 µM]
CCCC(CCC)(C(=O)OCC)C(=O)OCC | · | · | -5 | · | · | ·
COc1ccc(-c2nnc(C3CCN(C(=O)c4ccccc4F)CC3)o2)cc1 | · | · | -2 | -7% | · | -10%
CC(C)CCn1c(=O)c2sccc2n2c(CCCC(=O)Nc3ccc(F)c(Cl)c3)nnc12 | · | · | 2 | -14% | · | -9%
CCOc1cc(N2CCOCC2)c(OCC)cc1NC(=O)CSc1ncn[nH]1 | 0 | -4% | -1 | 23%[57.1 µM] | -36* | 8%[57.1 µM]
COc1cc(C2CC(=O)Oc3ccc(O)cc32)cc(OC)c1OC (centres undefined) | · | · | · | · | -3 | ·
O=C(O)c1ccc(NC2=C/C(=N/S(=O)(=O)c3ccccc3)c3ccccc3C2=O)cc1 | -4 | ? | ? | ? | -47* | -3%
C/C(Cn1nnc([N+](=O)[O-])n1)=N\NC(=O)c1cccc(Cl)c1 | 2 | -4% | 3 | 2% | -36* | 9%
Cc1ccc(C(=O)/C=C\C(=O)c2ccc(C)cc2)cc1 | -3 | 2% | 9 | 5µM* | 4 | 7%
CN1CCc2c(n(CC(O)CN(CCO)CCO)c3ccccc23)C1=O (centres undefined) | -3 | -3% | 5 | 7% | -51* | 3%
COC(=O)c1ccc([C@@H]2Nc3c(cccc3C(F)(F)F)[C@@H]3C=CC[C@@H]32)cc1 | · | · | 3 | 10% | · | 5%
COc1ccc(-n2c(=O)c3ccccc3n(Cc3ccccc3C)c2=O)c(OC)c1 | · | · | 1 | 16% | · | -6%
c1c2c(cc3sc(N4CCOCC4)nc13)OCCO2 | ? | 11% | -51* | 3% | 1 | 1%
Oc1ccc(NCc2ccccc2OCc2ccccc2F)cc1 | -6 | 4% | ? | ? | -52* | -2%
COc1ccc(CCNC2=C(Cl)C(=O)N(CCc3ccc(OC)c(OC)c3)C2=O)cc1OC | -2 | -2% | 3 | 22% | -1 | 14%
CC1=Nc2cccc3cccc(c23)N1C | -6 | 0% | -6 | 0% | -32* | -7%
CCOc1cc(/C=C2\NC(=O)NC2=O)cc([N+](=O)[O-])c1O | 7 | · | -2 | 50µM* | 0 | -11%
Nc1ccc2nc(C(F)(F)F)[nH]c2c1 | 6 | 0% | 0 | -2% | -6 | 0%
Cc1c2oc3c(C)ccc(C(=O)N[C@@H]4C(=O)N[C@H](C(C)C)C(=O)N5CCC[C@H]5C(=O)N(C)CC(=O)N(C)[C@@H](C(C)C)C(=O)O[C@@H]4C)c3nc-2c(C(=O)N[C@@H]2C(=O)N[C@H](C(C)C)C(=O)N3CCC[C@H]3C(=O)N(C)CC(=O)N(C)[C@@H](C(C)C)C(=O)O[C@@H]2C)c(N)c1=O | · | · | -2 | · | -36* | ·
COC(=O)[C@]12C[C@H](CC(=O)NCCC(C)C)C(=O)N(Cc3cccc4ccccc34)C1=C[C@H](C(C)(C)C)O[C@@H]2C | · | · | -1 | · | · | ·
Nc1ccc(N)c(C(=O)O)c1 | -18 | -1% | -66* | ? | -34* | 21%
SMILES | Giardia killer | GALK inh | PI4K2A block | TrxR1 inh | FBPA coupling cs | TrxR1 substrate
COc1ccc2[nH]c(=O)c(CNc3ccccc3C)cc2c1 | 76 | 12% | -8 | ? | -27 | 31%
O=C(CCNc1ccc(F)c(Cl)c1)c1ccco1 | 20 | -3% | -4 | ? | -2 | 12%
O=C(NN=Cc1ccc(F)cc1)c1ccccc1NS(=O)(=O)c1cccs1 | -14 | · | -4 | 6% | · | -2%
CCOc1ccc(-n2c(=O)c3c(C)c(C)sc3n(CC(=O)c3ccccc3)c2=O)cc1 | · | · | 0 | 6% | · | 3%
CCOc1ccc(-n2c(SCC(=O)Nc3cccc4ccccc34)nnc2-c2ccco2)cc1 | · | · | 2 | · | · | ·
O=C(Cn1c(=O)n(Cc2ccco2)c(=O)c2ccccc21)Nc1ccc(Cl)cc1Cl | · | · | 8 | 16% | · | 0%
COc1ccc(-n2nc3cc(N)c(Br)cc3n2)cc1 | -11 | -5% | 0 | 17%[57.1 µM] | -2 | -5%[57.1 µM]
CCOC(=O)/C(=C\c1ccc([N+](=O)[O-])o1)NC(=O)c1ccccc1 | ? | -1% | 0 | 7.9µM* | 0 | -1%
CCC(=O)Oc1ccc(-c2nc(-c3cccnc3)no2)cc1 | -13 | 5% | -55* | 1%[57.1 µM] | -3 | 1%[57.1 µM]
CC(NC(=O)/C(C#N)=C/c1ccc([N+](=O)[O-])o1)c1ccccc1 (centres undefined) | -28 | 4% | -5 | 7.9µM* | -36* | -8%
Cc1ccc(C(=O)O/N=C(\N)c2ccccn2)c(C)c1 | -20 | ? | -85* | 18%[57.1 µM] | · | 7%[57.1 µM]
Cc1ccc(NC(=O)CSc2nnc(-c3ccco3)c(-c3ccco3)n2)cc1 | -6 | 5% | -24 | 1µM* | -18 | -13%
Cc1c(C(=O)N/N=C/c2ccc(-c3ccccc3[N+](=O)[O-])o2)sc(N)c1C#N | -2 | 1% | -5 | -21% | -33* | -16%
O=C(CC(Sc1ccc(Br)cc1)C(=O)O)c1ccc(F)cc1 (centres undefined) | 37 | 4% | -18 | 28µM* | 11 | 2%
COc1cc(OC)c(/C=C/c2cc3ccccc3c[n+]2C)c(OC)c1 | · | · | · | -23% | · | -15%
CN(C)C(=O)N1CCN(S(=O)(=O)c2ccc3ccccc3c2)CC1 | 1 | -4% | -4 | -8% | 4 | -11%
CC(C(=O)c1ccccc1)[n+]1cccc(Cl)c1 (centres undefined) | · | · | · | -10% | · | 11%[0.0914 µM]
C[C@](N)(Cc1ccc(O)cc1)C(=O)O | · | · | 2 | -1%[57.1 µM] | 1 | 6%[57.1 µM]
Cc1cc(F)ccc1S(=O)(=O)N(C(=O)c1ccncc1)c1ccc(OC(=O)c2ccncc2)cc1 | 2 | 0% | 3 | 1%[57.1 µM] | 2 | 4%[57.1 µM]
